Records with an inconclusive call do not appear. Entries that show only a call come without a potency. Active and inactive are the calls of the source. Calls come from the whole dose curve; as a rule, active = well fitted inhibition curve with a large enough effect; inconclusive = small, poorly fitted or top-dose-only effect; inactive = no such curve, though single readings can be large or run the other way. Peptide text beside a SMILES is read from it.
The compounds below were run against Retinaldehyde dehydrogenase 3 (Homo sapiens) (UniProt P47895) (assay: qHTS for Inhibitors of the Aldehyde Dehydrogenase Family (ALDH1A3) Primary screen (AID 2061315)). Conditions: ALDH inhibition qHTS; series mostly up to 56 µM.

Row | SMILES | Potency | activity change, negative = inhibition
1 | Nc1nc(O)c(C2=C3C(=Nc4ccccc43)C(=O)NCC2)[nH]1 | inactive | 
2 | CC1(C)CC[C@]2(C(=O)O)CC[C@]3(C)C(=CCC4[C@@]5(C)C[C@@H](O)[C@H](O)[C@@](C)(CO)C5[C@H](O)C[C@]43C)[C@@H]2C1 (some centres not stated) | inactive | 
3 | CC(O)C(O)/C=C/C=C/C(=O)O[C@@H]1C=C2COC(=O)[C@]2(O)[C@@]2(C)CCCC(C)(C)C12 (some centres not stated) | inactive | 
4 | CC1(C)CC[C@]2(C(=O)O[C@@H]3O[C@H](CO[C@@H]4O[C@H](CO)[C@@H](O)[C@H](O)[C@H]4O[C@@H]4O[C@H](CO)[C@H](O)[C@H](O)[C@H]4O)[C@@H](O)[C@H](O[C@@H]4O[C@H](CO)[C@@H](O)[C@H](O)[C@H]4O)[C@H]3O)CC[C@]3(C)C(=CCC4[C@@]5(C)CC[C@H](O[C@@H]6OC[C@@H](O)[C@H](O)[C@H]6O)[C@@](C)(C(=O)O)C5CC[C@]43C)[C@@H]2C1 (some centres not stated) |  | 11.9% [at 11.2 µM] (inactive)
5 | C=C(C)C1=C[C@@]2(C)C(=CC1=O)CC[C@@H](O)[C@@H]2C | inactive | 
6 | CC(=O)OC1C(OC(=O)c2ccccc2)C2C(=C(C)CCC2(C)C)C23CCC(C)(C2)C(=O)CC13 (configuration not stated) | inactive | 
7 | CO[C@@H]1[C@]2(O)C(=O)N3/C=C\C(C)(C)c4[nH]c5ccccc5c4/C=C\3C(=O)N2[C@]23[C@H](CO)C(C)(C)N2c2ccccc2[C@]13O | inactive | 
8 | CC(C)(O)[C@@H]1CC[C@]2(CO)[C@@H](O)CC[C@](C)(O)[C@H]2[C@@H]1O[C@@H]1O[C@H](CO)[C@@H](O)[C@H](O)[C@H]1O | inactive | 
9 | COC(=O)C1C(c2ccc(O)cc2)C(C(=O)O)C1c1ccc(O)cc1 (configuration not stated) | inactive | 
10 | CC(C)=CCC/C(C)=C/CC/C(C)=C/COC1OC(COC2OCC(OC3OCC(O)C(O)C3O)C(O)C2O)C(O)C(OC2OC(C)C(OC3OC(C)C(OC4OCC(OC5OC(C)C(O)C(O)C5O)C(O)C4O)C(O)C3O)C(O)C2O)C1O (configuration not stated) |  | -4.87% [at 11.2 µM] (inactive)
11 | Nc1nc(-n2cc(C(=O)O)c(=O)c3cc(F)c(N4CC(O)C4)c(Cl)c32)c(F)cc1F | inactive | 
12 | C[C@@H](O)[C@H](N)C(=O)N1CCC[C@H]1C(=O)N1CCC[C@H]1C(=O)N[C@H](C(N)=O)[C@@H](C)O (H-TPPT-NH2) |  | -29.1% [at 11.2 µM] (inactive)
13 | C[C@@H]1O[C@@H](O[C@@H]2[C@@H](O)[C@H](O[C@@H]3[C@@H](O)[C@@H](O)[C@H](O[C@H]4[C@H](OC(=O)[C@]56CCC(C)(C)C[C@H]5C5=CCC7[C@@]8(C)C[C@H](O)[C@H](O[C@@H]9O[C@H](C(=O)O)[C@@H](O)[C@H](O)[C@H]9O)[C@@](C)(CO)C8[C@H](O)C[C@@]7(C)[C@]5(C)CC6)OC[C@H](O)[C@@H]4O)O[C@H]3C)OC[C@H]2O)[C@H](O)[C@H](O)[C@H]1O (some centres not stated) |  | 15.6% [at 11.2 µM] (inactive)
14 | CC1(C)CC[C@]2(C(=O)O)[C@H](O)C[C@]3(C)C(=CCC4[C@@]5(C)CC[C@H](O[C@@H]6O[C@H](CO[C@@H]7OC[C@H](O)[C@H](O)[C@H]7O[C@@H]7OC[C@@H](O)[C@H](O)[C@H]7O)[C@@H](O)[C@H](O)[C@H]6O[C@@H]6O[C@H](CO)[C@@H](O)[C@H](O)[C@H]6O)C(C)(C)C5CC[C@]43C)[C@@H]2C1 (some centres not stated) | inactive | 
15 | CO[C@H]1C=C2C(CC[C@H](O[C@@H]3O[C@H](CO)[C@@H](O)[C@@H](O)[C@H]3O)C2(C)C)[C@]2(C)CC[C@]3(C)C([C@H](C)C(O)C(C=C(C)C)O[C@@H]4O[C@H](CO)[C@@H](O)[C@@H](O)[C@H]4O)CC[C@@]3(C)C12 (some centres not stated) | inactive | 
16 | C/C(=C/CCC(CO)C1CCC2(C)C3CCC4C(C)(C)C(OC5OC(CO)C(O)C(O)C5O)CC(O)C45CC35CCC12C)COC1OC(CO)C(O)C(O)C1O (configuration not stated) | inactive | 
17 | CC(O)/C=C/C1(O)C(C)C(O[C@@H]2O[C@H](CO)[C@@H](O)[C@H](O)[C@H]2O)C(O)CC1(C)C (some centres not stated) | inactive | 
